JMJD2A Tudor – qHTS Assay for Inhibitors of JMJD2A-Tudor Domain; Lysine-specific demethylase 4A (Homo sapiens), O75164; hit rate 4.4% among 390,000; AlphaScreen JMJD2A-Tudor / H3K4me3 peptide binding; Potency, µM (series often up to 114 µM), inactives show at the highest dose activity change, negative = inhibition, actives largely listed as inhibitors; AID 504339, 2011; further: on the % scale 0 is the no-effect control and ±100 the full control effect; nearly all actives have a fitted effect of over 50% in size
BAZ2B block – qHTS Assay for Inhibitors of BAZ2B. Bromodomain adjacent to zinc finger domain protein 2B (Homo sapiens), Q9UIF8. AlphaScreen BAZ2B-H3K14Ac peptide displacement. Potency, µM (top dose mostly 114 µM), for the others: top-dose activity change, negative = inhibition, hits mostly inhibitors. hit rate 4.4% among 360,000. AID 504333, 2011; further: on the % scale 0 is the no-effect control and ±100 the full control effect; nearly all actives have a fitted effect of over 60% in size
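Protein-peptide AlphaScreen: BAZ2B 50 nM, b-H3K14Ac 50 nM, 1x PBS pH 7.4 + 0.01% Tween-20. Preincubation 30 min RT; cpd 30 min RT (top 110 uM); beads 20 min RT, light-protected.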
HP1b chromo inh – HTS for Inhibitors of HP1-beta Chromodomain Interactions with Methylated Histone Tails; AID 540317, 2011; Chromobox protein homolog 1 (Homo sapiens), P83916; AlphaScreen HP1-beta / biotin-H3K9me3 peptide binding; hit rate 0.56% among 390,000; Potency, µM (series often up to 114 µM), for inactives: at the top dose activity change, negative = inhibition, actives largely listed as inhibitors; further: nearly all actives have a fitted effect of over 70% in size
Target sequence (P83916 whole entry, looked up): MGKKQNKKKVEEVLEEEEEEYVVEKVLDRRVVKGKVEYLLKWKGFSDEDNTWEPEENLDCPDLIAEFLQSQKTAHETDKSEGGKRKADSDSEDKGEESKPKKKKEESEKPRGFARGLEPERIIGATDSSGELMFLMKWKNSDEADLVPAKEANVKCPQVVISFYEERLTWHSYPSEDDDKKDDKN
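AlphaScreen: HP1-beta (50 nM) preformed 30 min with biotin-H3(1-18)K9me3 peptide (50 nM) in PBS pH 7.4, 0.01% Tween-20. Compound added for 30 min at RT, then streptavidin donor/nickel chelate acceptor beads (10 ug/mL) for 30 min.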
Sfp PPTase inh – qHTS Assay for Inhibitors of Bacillus subtilis Sfp phosphopantetheinyl transferase (PPTase). AID 1490, 2009. Potency, µM, inactives show largest response in the series, negative = inhibition, actives largely listed as inhibitors. hit rate 3.5% among 310,000. Biochemical Sfp PPTase activity, qHTS;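 further: the enzyme is Sfp with the accession as filed and its product quenches rhodamine fluorescence; 0% = enzyme reaction without inhibitor and -100% = no enzyme wells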
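Fluorescence-quenching assay with 15 nM Sfp, 5 uM rhodamine-CoA and 12.5 uM BHQ-2-labelled ybbR peptide in pH 7.6 Hepes/MgCl2 buffer. Enzyme was pre-incubated with compound for 15 min at room temperature. Rate was taken from the 30-min fluorescence change (525/598 nm).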
G9a inh – qHTS Assay for Inhibitors of Histone Lysine Methyltransferase G9a; G9a H3K9 monomethylation, AlphaScreen, 2 h; Histone-lysine N-methyltransferase EHMT2 (Homo sapiens), Q96KQ7; Potency, µM (highest dose often 102 µM), inactives show at the top dose activity, negative = inhibition, usual class: inhibitors; AID 504332, 2011; hit rate 8.8% among 350,000; further: on the % scale 0 is the no-effect control and ±100 the full control effect; nearly all actives have a fitted effect of over 75% in size
Target sequence (Q96KQ7 913-1193 limits assumed): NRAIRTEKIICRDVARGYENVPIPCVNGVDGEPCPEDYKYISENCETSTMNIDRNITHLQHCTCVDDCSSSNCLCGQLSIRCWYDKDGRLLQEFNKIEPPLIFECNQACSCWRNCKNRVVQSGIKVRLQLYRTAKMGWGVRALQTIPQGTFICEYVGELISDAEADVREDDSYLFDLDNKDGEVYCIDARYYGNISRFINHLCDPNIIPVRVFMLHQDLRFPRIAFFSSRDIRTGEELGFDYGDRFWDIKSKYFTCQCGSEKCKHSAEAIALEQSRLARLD
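Readings reflect AlphaScreen signal from monomethyl-H3K9 antibody detection. HMT at 20 nM; substrate b-H3K9 500 nM; cofactor SAM 20 uM; 2 h RT reaction; compounds tested as titrations in qHTS with 15 min preincubation.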
Starred values were filed as active, the others as inactive; ? = inconclusive; · = no result given; ! = repeats disagree; [ ] = remark or other dose. Sampled rows, rich in hits. Any-hit rate of the full collection: about 12%. The call rests on the fitted dose curve; in most records, active means well fitted curve in the direction sought with a large enough effect; inconclusive means small, poorly fitted or top-dose-only effect, or another doubt; inactive means no such curve, though single readings can be large; an effect the other way counts as inactive or inconclusive. Potency means the concentration at half of the fitted maximal effect.

SMILES | JMJD2A Tudor | BAZ2B block | HP1b chromo inh | Sfp PPTase inh | G9a inh
Fc1cccc(-n2ncc3c2ncn2nc(COc4ccc(Cl)cc4)nc32)c1 | 0.7% | 4.7% | 45.6% | · | 12.0%[59 µM]
O=C(NC(=S)Nc1ccccn1)c1ccc([N+](=O)[O-])cc1 | -23.4% | -25.5% | 8.9% | -28.7% | 79.4µM*
O=C1N=c2ccccc2=C1c1sc(=S)n(-c2ccc(O)cc2)c1O | -4.1% | -36.4% | 7.3% | 0.6% | ?
O=C1Nc2ccccc2N(O)N1c1ccc(Cl)cc1 | -2.9% | -17.5% | 16.5% | 19.9% | 2.0%
O=[N+]([O-])c1ccc(CNc2ccc(Cl)cc2)s1 | ? | 35.5µM* | ? | 2.5% | 44.7µM*
Fc1ccccc1N1CCN(C2CCCN(Cc3ccccc3C(F)(F)F)C2)CC1 (stereo unspecified) | -17.5% | -12.1% | 16.0% | 7.5% | ·
CCOC(=O)/C(=C\c1cccnc1)C(=O)c1cc(C(C)=O)c(Nc2ccccc2)s1 | ? | 56.2µM* | -10.7% | 39.8µM* | 10µM*
CC(Sc1cccc[n+]1[O-])C(=O)Nc1ccc([N+](=O)[O-])cc1Cl (stereo unspecified) | -2.1% | -17.2% | 41.6% | -3.3% | 50.1µM*
CCOC(=O)c1ccc(NC2c3ccccc3C(=O)N2c2ccccn2)cc1 (stereo unspecified) | -17.7% | -1.3% | 15.2% | -21.1% | 50.1µM*
CCC[C@H](NC(C)=O)C(=O)N[C@H]1CC(=O)ONCCCC[C@@H](C(N)=O)NC(=O)[C@H](Cc2c[nH]c3ccccc23)NC(=O)[C@H](CCCN=C(N)N)NC(=O)[C@@H](Cc2ccc3ccccc3c2)NC(=O)[C@H](Cc2cnc[nH]2)NC1=O | · | · | · | 12.7% | ·
CCOc1ccccc1N1CCN(c2ncnc3scc(-c4ccc(OC)cc4)c23)CC1 | -34.8% | ? | 17.4% | -6.4% | ·
OC(COc1ccccc1)CN1CCCC1 (stereo unspecified) | 56.2µM* | 79.4µM* | 0.5% | -9.1% | -28.7%
COc1cc(OC)c(-c2sc(Nc3ccccc3)n[n+]2-c2ccc(F)cc2)cc1OC | -12.1% | -6.7% | 40.9% | 11.0% | -20.6%
CN1CCC(Oc2ccccc2Sc2ccc(C(F)(F)F)cc2)CC1 | ? | 79.4µM* | 11.1% | -25.4% | ?
Cc1[nH]c2ccccc2c1/C=N/Nc1ccccn1 | · | 35.5µM* | · | ? | ?
O=C(Nc1cccnc1)Nc1ccc(Cl)cc1Cl | ? | -18.6% | 42.4% | -11.0% | 50.1µM*
COc1ccc2nc(NC(=O)CSCc3c(C)noc3C)sc2c1 | -15.1% | -8.3% | 25.0% | · | ?
CCOC(=O)C1(CC)CC(CSc2nc3ccccc3[nH]2)OC1=O (stereo unspecified) | 89.1µM* | ? | 14.3% | -2.3% | -8.7%[12.7 µM]
Nc1ccc(S(=O)(=O)N2CCCC2C(=O)O)cc1 (stereo unspecified) | -12.2% | -30.6% | 13.3% | 79.4µM* | -49.5%
CN(C)c1cccc(C(=O)Nc2ccc3nc4n(c(=O)c3c2)CCCCC4)c1 | ? | ? | -6.8% | 6.9% | 44.7µM*
Cc1ccc(CNC(=O)CCCn2c(=O)[nH]c3ccccc3c2=O)cc1 | -21.5% | 5.4% | 44.3% | 8.4% | -6.5%[59 µM]
Cc1ccccc1-n1nc(C)c2c(C(=O)NN)cc(-c3ccncc3)nc21 | -16.6% | -6.2% | 19.9% | 7.3% | -5.6%
O=C(O)Cc1ccc(N=Cc2c(O)ccc3ccccc23)cc1 | -25.8% | -28.7% | -8.6% | 1.8% | 1.58µM*
C#CCOCCOCCOCCNc1nc(N2CCN(C(=O)Cn3cc(CCCN=C(N)N)nn3)CC2)nc(N2CCN(C(=O)[C@H](C)n3cc(CCCN=C(N)N)nn3)CC2)n1 | -22.5% | ? | 27.5% | -5.2% | 56.2µM*
CCN(CC)S(=O)(=O)c1ccc(NC2c3ccccc3C(=O)N2c2ccc(C)cn2)cc1 (stereo unspecified) | -13.2% | 4.8% | 28.1% | 8.0% | 39.8µM*
C/C(=N\Nc1ccc(C(F)(F)F)cc1[N+](=O)[O-])C(C)C | ? | 10µM* | 39.8µM* | 2.5% | 11.2µM*
COc1ccc(OC)c(-c2csc(NC(=O)Cc3ccc(F)cc3)n2)c1 | ? | -38.8% | -14.3% | 21.5% | -15.8%
